Test results: ChEMBL document CHEMBL3988442, “University of Dundee, Small-Polar-MMV Screening Library” (2021)
For some of these results: Measured potencies and affinities stand elsewhere.

Legend:
Design in all cases: scale not given: direction of the effect not stated beside the values
[1] = biological target: Protein translocase subunit SecA (Escherichia coli (strain K12)) (UniProt P10408); test: Assay to Identify E. coli SecA ATPase Inhibitors; assay type: functional; conditions: 30 µM
[2] = biological target: T1, Ubiquitin-activating enzyme e1, putative (Leishmania donovani (strain BPK282A1)) (UniProt E9BSI1); test: Leishmania donovani Ubiquitin Activating Enzyme (LdE1); assay type: functional; conditions: 30 µM
T1 sequence (whole entry): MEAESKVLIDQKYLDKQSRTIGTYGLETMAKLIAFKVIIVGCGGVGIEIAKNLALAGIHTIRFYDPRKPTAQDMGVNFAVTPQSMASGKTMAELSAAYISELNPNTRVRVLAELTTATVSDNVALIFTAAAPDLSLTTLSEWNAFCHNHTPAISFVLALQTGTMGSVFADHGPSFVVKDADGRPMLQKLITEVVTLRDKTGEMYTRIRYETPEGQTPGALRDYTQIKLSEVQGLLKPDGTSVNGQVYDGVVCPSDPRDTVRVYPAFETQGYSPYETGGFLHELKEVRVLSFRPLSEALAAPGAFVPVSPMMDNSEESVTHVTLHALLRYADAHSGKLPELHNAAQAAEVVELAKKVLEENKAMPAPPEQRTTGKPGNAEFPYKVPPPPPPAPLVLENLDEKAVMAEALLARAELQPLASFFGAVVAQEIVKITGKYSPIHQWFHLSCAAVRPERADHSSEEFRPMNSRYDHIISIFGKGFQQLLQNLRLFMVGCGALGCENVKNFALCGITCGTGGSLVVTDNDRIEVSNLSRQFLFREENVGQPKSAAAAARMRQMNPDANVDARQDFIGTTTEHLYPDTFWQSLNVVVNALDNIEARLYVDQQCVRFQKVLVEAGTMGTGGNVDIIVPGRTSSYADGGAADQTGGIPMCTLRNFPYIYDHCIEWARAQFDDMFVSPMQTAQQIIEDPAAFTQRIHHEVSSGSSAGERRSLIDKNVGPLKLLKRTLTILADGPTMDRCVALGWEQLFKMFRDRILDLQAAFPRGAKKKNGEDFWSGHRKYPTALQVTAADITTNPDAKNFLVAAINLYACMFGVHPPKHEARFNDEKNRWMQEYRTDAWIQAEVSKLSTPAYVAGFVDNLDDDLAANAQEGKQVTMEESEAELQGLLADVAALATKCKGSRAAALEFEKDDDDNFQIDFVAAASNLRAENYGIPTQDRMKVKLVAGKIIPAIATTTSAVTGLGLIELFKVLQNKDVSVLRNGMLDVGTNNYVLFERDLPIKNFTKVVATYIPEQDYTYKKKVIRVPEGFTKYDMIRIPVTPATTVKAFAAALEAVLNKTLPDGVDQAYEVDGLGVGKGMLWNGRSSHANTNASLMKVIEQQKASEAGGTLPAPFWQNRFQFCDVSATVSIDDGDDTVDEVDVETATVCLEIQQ

[3] = biological target: T2, Aspartate--tRNA(Asp/Asn) ligase (Mycobacterium tuberculosis (strain ATCC 25618 / H37Rv)) (UniProt P9WFW3); test: Assay for Asp RNA synthetase-1 from Mycobacterium tuberculosis; assay type: functional; conditions: 30 µM; further: in the data most compounds retested in dose-response had high values
T2 sequence (whole entry): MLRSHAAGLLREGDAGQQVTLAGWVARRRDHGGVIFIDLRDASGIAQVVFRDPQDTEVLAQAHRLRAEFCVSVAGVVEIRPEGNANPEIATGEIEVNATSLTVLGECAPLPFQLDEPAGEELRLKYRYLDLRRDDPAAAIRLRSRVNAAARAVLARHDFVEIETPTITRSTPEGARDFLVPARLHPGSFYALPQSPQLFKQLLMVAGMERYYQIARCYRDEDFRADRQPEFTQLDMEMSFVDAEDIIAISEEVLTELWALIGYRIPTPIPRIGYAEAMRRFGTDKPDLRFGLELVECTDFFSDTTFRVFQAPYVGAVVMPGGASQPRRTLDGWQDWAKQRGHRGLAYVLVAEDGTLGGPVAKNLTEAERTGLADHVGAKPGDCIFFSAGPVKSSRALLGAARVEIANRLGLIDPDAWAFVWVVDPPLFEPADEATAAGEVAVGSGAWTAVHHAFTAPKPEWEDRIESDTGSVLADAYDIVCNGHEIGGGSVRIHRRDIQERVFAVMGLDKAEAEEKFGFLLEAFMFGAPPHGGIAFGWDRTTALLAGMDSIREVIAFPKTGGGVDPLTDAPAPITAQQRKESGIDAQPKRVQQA

[4] = biological target: Sialic acid-binding Ig-like lectin 9 (Homo sapiens) (UniProt Q9Y336); test: Hs-Siglec9 ALPHAscreen SOP 20170721; conditions: 10 µM
Chain of Sialic acid-binding Ig-like lectin 9 (Homo sapiens) (Q9Y336 whole entry): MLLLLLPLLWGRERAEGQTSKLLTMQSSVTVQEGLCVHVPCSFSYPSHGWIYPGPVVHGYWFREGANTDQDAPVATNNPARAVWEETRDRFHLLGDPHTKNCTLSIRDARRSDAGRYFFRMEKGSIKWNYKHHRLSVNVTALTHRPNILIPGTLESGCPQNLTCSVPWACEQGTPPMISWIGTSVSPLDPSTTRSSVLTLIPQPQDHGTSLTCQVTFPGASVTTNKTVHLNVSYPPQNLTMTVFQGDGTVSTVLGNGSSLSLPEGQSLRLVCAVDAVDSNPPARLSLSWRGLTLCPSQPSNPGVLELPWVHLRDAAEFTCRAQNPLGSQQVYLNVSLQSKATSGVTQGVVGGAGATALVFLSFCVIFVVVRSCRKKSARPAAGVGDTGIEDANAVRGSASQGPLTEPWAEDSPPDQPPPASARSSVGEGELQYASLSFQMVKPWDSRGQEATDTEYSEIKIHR

Trypanosoma cruzi = test: Trypanosoma cruzi phosphomannomutase and mannose-1-phosphate guanylyltransferase assay; assay type: functional; conditions: 10 µM
[5] = biological target: T3, Arginase-2, mitochondrial (Homo sapiens) (UniProt P78540); test: in vitro enzyme assay to detect the production of urea directly proportional to the activity of Arginase II; assay type: functional; conditions: 33.3 µM; further: in the data most compounds retested in dose-response had high values
T3 sequence (whole entry): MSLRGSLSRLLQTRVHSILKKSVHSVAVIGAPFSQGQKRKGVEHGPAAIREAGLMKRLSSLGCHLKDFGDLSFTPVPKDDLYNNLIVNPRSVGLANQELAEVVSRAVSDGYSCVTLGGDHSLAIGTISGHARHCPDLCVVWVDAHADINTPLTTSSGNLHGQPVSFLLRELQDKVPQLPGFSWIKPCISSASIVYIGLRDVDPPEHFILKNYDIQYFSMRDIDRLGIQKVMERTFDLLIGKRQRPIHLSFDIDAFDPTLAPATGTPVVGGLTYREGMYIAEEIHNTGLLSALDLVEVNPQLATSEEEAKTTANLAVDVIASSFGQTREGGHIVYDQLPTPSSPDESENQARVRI

[6] = biological target: T4, Proteasome subunit beta (Trypanosoma cruzi) (UniProt O96673); test: Trypanosoma cruzi proteasome chymotrypsin-like activity (TcProtChymo) assay.; further: in the data most compounds retested in dose-response had high values; assay type: functional; conditions: 9.37 µM
T4 sequence (whole entry): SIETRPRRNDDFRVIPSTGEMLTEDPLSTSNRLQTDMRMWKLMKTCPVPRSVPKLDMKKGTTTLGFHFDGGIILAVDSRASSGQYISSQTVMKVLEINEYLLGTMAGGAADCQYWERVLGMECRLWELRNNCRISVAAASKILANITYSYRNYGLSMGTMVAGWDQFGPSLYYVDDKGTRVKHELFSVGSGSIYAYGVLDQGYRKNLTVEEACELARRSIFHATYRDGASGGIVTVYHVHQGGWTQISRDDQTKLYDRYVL

Homo sapiens = species: Homo sapiens; test: To identify inhibition of the IFN signalling (Jak-Stat) pathway via expression of an eGFP reporter gene under the control of an IFN-stimulated response element (ISRE) containing MxA promoter.; assay type: functional; conditions: 30 µM
[7] = biological target: Shiga toxin 2 (Escherichia coli O157:H7) (UniProt P09385+P09386); test: E. coli 0.157:H7 Shiga Toxin SOP - stx2 screening assay; assay type: functional; conditions: 30 µM
[8] = biological target: T5, Tyrosyl-tRNA synthetase, putative (Trypanosoma cruzi (strain CL Brener)) (UniProt Q4DSP6); test: Trypanosoma cruzi tyrosyl tRNA synthetase (TcYRS) _High Tyrosine SOP; assay type: functional; conditions: 30 µM; further: in the data most compounds retested in dose-response had high values
T5 sequence (whole entry): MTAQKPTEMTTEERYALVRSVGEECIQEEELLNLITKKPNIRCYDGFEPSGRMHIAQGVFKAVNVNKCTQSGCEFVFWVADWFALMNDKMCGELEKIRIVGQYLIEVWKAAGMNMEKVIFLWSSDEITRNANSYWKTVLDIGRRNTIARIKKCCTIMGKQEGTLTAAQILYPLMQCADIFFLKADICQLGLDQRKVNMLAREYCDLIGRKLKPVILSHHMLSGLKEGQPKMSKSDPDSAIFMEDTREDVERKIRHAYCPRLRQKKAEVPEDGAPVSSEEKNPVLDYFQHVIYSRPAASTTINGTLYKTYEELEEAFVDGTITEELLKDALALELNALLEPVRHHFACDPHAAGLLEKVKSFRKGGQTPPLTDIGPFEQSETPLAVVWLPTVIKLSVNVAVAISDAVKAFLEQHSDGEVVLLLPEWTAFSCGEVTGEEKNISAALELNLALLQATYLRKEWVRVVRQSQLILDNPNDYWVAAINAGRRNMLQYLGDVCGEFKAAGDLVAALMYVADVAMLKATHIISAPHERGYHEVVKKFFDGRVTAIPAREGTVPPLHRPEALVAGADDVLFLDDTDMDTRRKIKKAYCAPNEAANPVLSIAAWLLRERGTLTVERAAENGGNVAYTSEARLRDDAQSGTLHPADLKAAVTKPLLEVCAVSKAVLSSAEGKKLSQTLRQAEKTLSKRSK

[9] = biological target: T5, Tyrosyl-tRNA synthetase, putative (Trypanosoma cruzi (strain CL Brener)); test: Trypanosoma cruzi tyrosyl tRNA synthetase (TcYRS) SOP; assay type: functional; conditions: 30 µM
[10] = biological target: Chromo domain-containing protein 1 (Saccharomyces cerevisiae (strain ATCC 204508 / S288c) (Baker's yeast)) (UniProt P32657); test: ScCHD-1 Enzyme Inhibition Assay; assay type: functional; conditions: 30 µM; further: in the data most compounds retested in dose-response had high values
Chain of Chromo domain-containing protein 1 (Saccharomyces cerevisiae (strain ATCC 204508 / S288c) (Baker's yeast)) (P32657 whole entry, the tested form may be a part): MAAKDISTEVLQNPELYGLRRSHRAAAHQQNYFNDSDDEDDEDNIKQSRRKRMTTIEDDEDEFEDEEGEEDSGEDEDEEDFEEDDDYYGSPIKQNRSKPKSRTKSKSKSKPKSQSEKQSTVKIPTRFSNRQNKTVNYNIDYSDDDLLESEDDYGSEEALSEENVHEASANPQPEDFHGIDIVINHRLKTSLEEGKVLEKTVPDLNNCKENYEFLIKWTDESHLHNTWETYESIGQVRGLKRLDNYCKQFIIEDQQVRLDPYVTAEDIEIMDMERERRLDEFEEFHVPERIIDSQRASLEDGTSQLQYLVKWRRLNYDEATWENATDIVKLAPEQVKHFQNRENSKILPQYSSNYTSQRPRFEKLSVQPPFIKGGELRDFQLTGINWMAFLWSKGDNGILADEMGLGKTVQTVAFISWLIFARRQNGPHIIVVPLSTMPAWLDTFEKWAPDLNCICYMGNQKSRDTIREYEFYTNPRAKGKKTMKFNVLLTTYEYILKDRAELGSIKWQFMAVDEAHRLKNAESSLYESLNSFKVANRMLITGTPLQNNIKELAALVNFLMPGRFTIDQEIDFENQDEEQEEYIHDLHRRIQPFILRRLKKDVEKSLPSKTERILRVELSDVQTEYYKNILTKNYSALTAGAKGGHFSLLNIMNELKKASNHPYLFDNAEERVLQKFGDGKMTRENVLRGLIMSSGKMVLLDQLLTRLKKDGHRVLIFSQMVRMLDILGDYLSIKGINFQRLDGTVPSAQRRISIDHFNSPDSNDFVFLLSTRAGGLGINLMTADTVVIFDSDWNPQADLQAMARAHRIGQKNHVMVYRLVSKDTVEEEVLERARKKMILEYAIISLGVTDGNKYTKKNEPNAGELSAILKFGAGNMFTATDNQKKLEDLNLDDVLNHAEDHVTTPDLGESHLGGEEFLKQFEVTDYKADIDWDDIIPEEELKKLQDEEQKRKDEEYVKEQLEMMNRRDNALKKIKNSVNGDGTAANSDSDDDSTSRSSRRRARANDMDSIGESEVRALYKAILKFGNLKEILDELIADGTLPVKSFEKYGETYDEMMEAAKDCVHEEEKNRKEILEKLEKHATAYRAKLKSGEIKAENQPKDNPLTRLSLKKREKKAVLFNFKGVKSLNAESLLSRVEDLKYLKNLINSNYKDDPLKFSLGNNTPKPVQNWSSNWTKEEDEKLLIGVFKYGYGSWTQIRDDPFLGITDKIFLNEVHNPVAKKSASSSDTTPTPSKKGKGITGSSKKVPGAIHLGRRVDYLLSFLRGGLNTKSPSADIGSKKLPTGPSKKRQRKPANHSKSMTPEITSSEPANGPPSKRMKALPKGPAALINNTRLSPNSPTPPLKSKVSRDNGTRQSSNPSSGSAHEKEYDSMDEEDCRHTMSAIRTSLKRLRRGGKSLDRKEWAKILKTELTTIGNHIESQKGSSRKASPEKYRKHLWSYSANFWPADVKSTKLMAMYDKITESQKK

[11] = biological target: AMP-activated protein kinase, AMPK (Homo sapiens) (UniProt P54646+O43741+P54619+Q9UGJ0+Q9Y478+Q13131+Q9UGI9); test: AMP-dependent Kinase enzyme assay. An in vitro enzyme assay that detects ADP turnover that is directly proportional to AMPK activity. This uses naive AMPK that is activated during the assay with MK-8722; assay type: functional; conditions: 30 µM

Chain of Protein translocase subunit SecA (Escherichia coli (strain K12)) (P10408 whole entry): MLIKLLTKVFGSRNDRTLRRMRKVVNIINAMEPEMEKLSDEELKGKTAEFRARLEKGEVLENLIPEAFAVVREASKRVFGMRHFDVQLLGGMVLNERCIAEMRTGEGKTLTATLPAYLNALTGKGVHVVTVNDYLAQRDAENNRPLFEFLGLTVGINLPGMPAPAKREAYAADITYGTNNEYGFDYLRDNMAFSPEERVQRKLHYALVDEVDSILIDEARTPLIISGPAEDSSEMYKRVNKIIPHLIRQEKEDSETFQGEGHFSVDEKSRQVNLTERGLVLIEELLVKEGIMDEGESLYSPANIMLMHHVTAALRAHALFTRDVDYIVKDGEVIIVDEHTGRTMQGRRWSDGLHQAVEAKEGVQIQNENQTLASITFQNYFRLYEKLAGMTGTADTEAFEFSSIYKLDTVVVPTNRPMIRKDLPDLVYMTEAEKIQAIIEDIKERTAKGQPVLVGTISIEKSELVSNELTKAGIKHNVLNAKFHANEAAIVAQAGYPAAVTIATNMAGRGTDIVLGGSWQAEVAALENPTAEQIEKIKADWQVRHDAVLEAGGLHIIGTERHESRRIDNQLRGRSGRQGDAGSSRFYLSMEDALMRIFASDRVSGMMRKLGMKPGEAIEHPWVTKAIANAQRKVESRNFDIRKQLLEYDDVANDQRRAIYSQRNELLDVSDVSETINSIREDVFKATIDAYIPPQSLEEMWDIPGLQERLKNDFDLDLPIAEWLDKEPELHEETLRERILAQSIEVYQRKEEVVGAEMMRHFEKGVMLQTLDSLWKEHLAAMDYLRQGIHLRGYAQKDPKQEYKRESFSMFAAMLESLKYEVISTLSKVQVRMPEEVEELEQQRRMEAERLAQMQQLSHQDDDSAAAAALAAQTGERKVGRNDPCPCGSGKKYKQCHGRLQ

Row | SMILES | Percent Effect [1] [%] | Percent Effect [2] [%] | Percent Effect [3] [%] | Percent Effect [4] [%] | Percent Effect (Trypanosoma cruzi) [%] | Percent Effect [5] [%] | Percent Effect [6] [%] | Percent Effect (Homo sapiens) [%] | Percent Effect [7] [%] | Percent Effect [8] [%] | Percent Effect [9] [%] | Percent Effect [10] [%] | Percent Effect [11] [%]
1 | CC[C@H]1NCCC[C@]12CCC(=O)N2Cc1ccncc1 | -3.12 | 11.7 | 0.865 | 1.31 | 0 | 1.37 | -0.772 | -15 | -6.09 | 5.8 | 15 | -0.792 | 
2 | COc1ccc(Cl)cc1CC(=O)N1CCN(CCO)CC1 | -6.68 | 10.4 | 1.78 | 0.349 | -4.1 | 4.71 | 0.877 | 12.1 | -8.21 | -1.96 | -2.35 | 2.44 | 
3 | CC(c1ccc(F)cc1)N1CCN(Cc2ccc(C#N)cc2)CC1 (stereo unspecified) | -5.23 | 13.5 | -0.88 | 2.94 | -4.81 | -0.401 | 7.57 | 18.8 | 24.7 | 4.43 | 13.6 | -5.01 | -5.75
4 | COCC1CC2(CCN(Cc3ccccn3)CC2)CN1C(C)C (stereo unspecified) | -6.44 | 6.49 | 4.1 | 6.75 | 7.11 | -8.1 | 7.5 | 2.62 | -1.31 | 3.68 | 12.8 | 2.02 | 
5 | CN(C)CCN1CCCC12CCN(C(=O)c1cccnc1)CC2 | -0.609 | 3.9 | 1.98 | -1.37 | 0.563 | 4.11 | 8.5 | -12.2 | -15.3 | 3.87 | 7.5 | 1.23 | 
6 | Cc1noc(C)c1CN1CC[C@H]2OCC[C@@]2(C(=O)N2CCCO2)C1 | -4.42 | 6.49 | 6.12 | -7.21 | -3.6 | 3.24 | 16.5 | -11.1 | -3.97 | 11.1 | 10.3 | 3.94 | 
7 | NC(=O)CN1CCCN(C(=O)Cc2ccc(F)c(Br)c2)CC1 | -6.33 | 10.7 | -0.338 | -0.341 | -3.61 | -0.444 | 12.6 | -6.89 | -17.2 | 4.74 | 7.69 | -9.76 | 
8 | O=C(NCC(F)(F)F)C1=NOC2(CCCNC2)C1 (stereo unspecified) | -8.38 | 3.9 | 1.78 | 4 | -3.21 | -4.86 | 4.15 | -6.57 | 13.8 | 4.74 | 2.56 | -0.335 | 
9 | CC(=O)N1CCN(Cc2ccccn2)CC2(CC(=O)N(C)C2)C1 (stereo unspecified) | -0.0517 | -29.9 | -4.78 | 4 | 0.938 | -1.37 | 3.35 | -20.2 | 2.99 | 6.76 | 7.5 | -1.54 | 
10 | O=C1CC[C@H]2[C@H](CCN2Cc2ccccn2)N1CC1CCOCC1 | -3.55 | 9.09 | -4.23 | -1.65 | -5.63 | 2.74 | 3.35 | 8.69 | -14 | -0.966 | 2.5 | -0.494 | 
